Consider 31 molecules from ChEMBL document CHEMBL1157539, “Thousands of chemical starting points for antimalarial lead identification” (Nature, 2010).

Holding throughout (format): functional
The test system of assay [1] is Plasmodium falciparum. Kind of assay: GSK_TCMDC: Inhibition of Plasmodium falciparum 3D7 in whole red blood cells, using parasite LDH activity as an index of growth. Test compounds present at 2uM.
Assay [2] has as its system Plasmodium falciparum. The experiment in a line: GSK_TCMDC: Inhibition of Plasmodium falciparum Dd2 in whole red blood cells, using parasite LDH activity as an index of growth. Test compounds present at 2uM.
The test system of assay [3] is HepG2. The experiment in a line: GSK_TCMDC: Percent inhibition of human HepG2 cell line. Test compounds present at 10uM.

Molecules are shown by their SMILES.

As for `O=C(Nc1ccc(Cl)c(Cl)c1)Nc1ccccc1N1CCNCC1.O=C(O)C(F)(F)F`, the Inhibition was 100% in assay [1], 22% in assay [2] and 17% in assay [3].

For `CC(NCC(O)Cn1c2ccccc2c2ccccc21)c1ccccc1.O=C(O)c1ccccc1` (stereo not drawn), the Inhibition was found to be 96% in assay [1], 85% in assay [2] and 37% in assay [3].

On to `Cc1ccc(C(=O)NC2CCN(CCNC(=O)Nc3cc(C)nc4ccccc34)CC2)cc1`, for which the Inhibition is reported as 98% in assay [1], 76% in assay [2] and 0% in assay [3].

As to `CC(C)CCCC(C)(C)NC[C@@H](O)[C@H](Cc1ccccc1)NC(=O)c1cc(NC(C)C)cc(N2CCCCS2(=O)=O)c1.O=CO`, the values for the Inhibition in assay [1], in assay [2] and in assay [3] were 98%, 98% and 2%, respectively.

Consider `CCc1cn2c3c(cc(C(=O)N[C@@H](Cc4ccccc4)[C@H](O)CNC(C)(C)c4cccc(OC)c4)cc13)N(C)S(=O)(=O)C2.O=CO`, for which the results for the Inhibition in assay [1], in assay [2] and in assay [3] were 98%, 99% and 27%, respectively.

For the molecule `O=C1C2C3SC(c4c3ccc3ccccc43)C2C(=O)N1c1ccccc1` (stereo not drawn), the Inhibition in assay [1] worked out at 96%; in assay [2] it was 7%; in assay [3], 0%.

With `O=c1cc(NCCCNCc2ccc(C(F)(F)F)cc2F)[nH]c2ccccc12`, the Inhibition in assay [1] stood at 93%; in assay [2], 48%; in assay [3], 1%.

As for `CCc1cc(-c2onc(C(F)(F)F)c2-c2ccccc2)c(O)cc1OC`, the figures for the Inhibition in assay [1], in assay [2] and in assay [3] were 98%, 73% and 16%, respectively.

As for `O=C(CCCCCNC(=O)c1ccc(O)c(-c2ccc(Cl)c(Cl)c2)c1)NCCN1CCOCC1`, the Inhibition in assay [1] turned out to be 95%; in assay [2], 0%; in assay [3], 0%.

In the case of `O=C(Nc1ccccc1)c1c[nH]cn1`, the Inhibition is 92% in assay [1], 0% in assay [2] and 0% in assay [3].

With `O=C(Nc1ccc(-c2cccc(-c3nc4cc(C(F)(F)F)ccc4[nH]3)c2)cc1)c1ccc(=O)[nH]n1`, the Inhibition came out at 87% in assay [1], 13% in assay [2] and 72% in assay [3].

As for `O=C(O)C(F)(F)F.O=S(=O)(c1ccccc1)n1ccc2cc(Nc3ncnc4cc(C#C[C@H]5CCCN5)sc34)ccc21`, the Inhibition amounted to 85% in assay [1], 56% in assay [2] and 50% in assay [3].

With `Cc1ccc(OCCCCONC(=O)c2ccccc2)cc1`, the Inhibition in assay [1] was 96%; in assay [2] it was 1%; in assay [3], 6%.

On to `Cc1ccc(C)c(NC(=O)Nc2ccc(Nc3nc(C)cc(N4CCOCC4)n3)cc2)c1`, for which the results for the Inhibition in assay [1], in assay [2] and in assay [3] were 98%, 48% and 88%, respectively.

For `CN1CCC(NCc2ccc(-c3cccc(S(=O)(=O)NCCc4ccccn4)c3)cc2)CC1.O=C(O)C(F)(F)F`, the Inhibition in assay [1] was determined as 84%; in assay [2], 0%; in assay [3], 42%.

Take `CC(C)C[C@H](Nc1ccnc(NCC2CCCCC2)n1)C(=O)NCCOc1ccccc1.O=C(O)C(F)(F)F`: the figures for the Inhibition in assay [1], in assay [2] and in assay [3] were 89%, 73% and 37%, respectively.

Consider `CCCN1CCN(CCCNc2c3ccccc3nc3ccccc23)CC1.Cl`, for which the Inhibition in assay [1] was found to be 99%; in assay [2], 0%; in assay [3], 36%.

As for `CC1(C)N=C(N)N=C(N)N1c1ccc(Oc2ccc(Cl)cc2)c(Cl)c1`, the Inhibition stood at 97% in assay [1], 20% in assay [2] and 13% in assay [3].

As for `Cc1noc(-c2ccc(N3CCC(C(=O)N4CCN(C(C)C)CC4)CC3)cc2)n1.Cl`, the results for the Inhibition in assay [1], in assay [2] and in assay [3] were 95%, 0% and 0%, respectively.

Consider `FC(F)(F)c1cccc(Nc2nc3ccccc3nc2Nc2cccc(C(F)(F)F)c2)c1`, for which the results for the Inhibition in assay [1], in assay [2] and in assay [3] were 100%, 100% and 45%, respectively.

With `CC(=O)Nc1ccc(CN(Cc2ccc(C)cc2)Cc2cccc(Oc3ccccc3)c2)cc1`, the Inhibition is 84% in assay [1], 87% in assay [2] and 34% in assay [3].

As for `COc1ccc(-c2nonc2NC(=O)c2cccc(C)c2)cc1OC`, the Inhibition is recorded as 97% in assay [1], 8% in assay [2] and 24% in assay [3].

As for `CN1CCN(c2ccnc3cc4c(cc23)N(C(=O)Nc2ccc3c(c2)CCCC3=O)CC4)CC1.Cl`, the Inhibition amounted to 100% in assay [1], 64% in assay [2] and 5% in assay [3].

On to `CC1CCc2sc(-c3nnc(SC(C)C(=O)N4CCCC4)o3)cc2C1` (stereo not drawn), for which the values for the Inhibition in assay [1], in assay [2] and in assay [3] were 93%, 94% and 1%, respectively.

As for `COc1cc(NC(=O)/C=C/c2cccc3ccoc23)ccc1OCCN(C(C)C)C(C)C.Cl`, the Inhibition in assay [1] was found to be 90%; in assay [2] it was 5%; in assay [3], 22%.

Turning to `Br.CC(C)(C)c1ccccc1OCCCON1C(=N)N=C(N)NC1(C)C`, the Inhibition in assay [1] is 95%; in assay [2], 98%; in assay [3], 63%.

In the case of `COc1ccccc1CCNc1nc(C)cc(N[C@@H](Cc2ccccc2)C(=O)Nc2ccccc2)n1.O=C(O)C(F)(F)F`, the values for the Inhibition in assay [1], in assay [2] and in assay [3] were 100%, 86% and 30%, respectively.

In the case of `COc1cccc(CCNCCCCCCNCCc2ccc(Cl)cc2)c1.Cl`, the Inhibition in assay [1] amounted to 100%; in assay [2] it was 3%; in assay [3], 32%.

For the molecule `Cc1cc(N)c2cc(NC(=O)c3cc(C(F)(F)F)cc(C(F)(F)F)c3)ccc2n1.Cl`, the Inhibition in assay [1] turned out to be 100%; in assay [2] it was 99%; in assay [3] it was 100%.

For the molecule `CCN(CC)CCCNc1cc[n+]([O-])c2cc3ccccc3cc12`, the Inhibition turned out to be 100% in assay [1], 3% in assay [2] and 13% in assay [3].

In the case of `COc1ccc(CC(=O)NC2CCN(c3ccnc4cc(Cl)ccc34)C2)cc1.O=C(O)C(F)(F)F` (stereo not drawn), the Inhibition in assay [1] is recorded as 100%; in assay [2], 88%; in assay [3], 0%.
